# Reference: PubChem BioAssay (EPA / NIEHS)
# Inconclusive results are not listed. Activity calls are given as the source filed them. The calls were made as follows: active = hit-call score of the fitted dose curve at least 0.9, where 1 is the maximum; inconclusive = response in the unintended direction; inactive = score below 0.9.
# How the values were obtained:
# [1] = molecular target: rat Neonicotinoid receptor (NNR), Chrna7 (gene 25302) (UniProt Q05941); assay: NVS_LGIC_rNNR_BungSens: NovaScreen (NVS) Ligand-Gated Ion Channel Assay for rat Neonicotinoid receptor (NNR) (AID 2283315)
# Sequence of rat Neonicotinoid receptor (NNR), Chrna7 (gene 25302) (Q05941 whole entry, looked up): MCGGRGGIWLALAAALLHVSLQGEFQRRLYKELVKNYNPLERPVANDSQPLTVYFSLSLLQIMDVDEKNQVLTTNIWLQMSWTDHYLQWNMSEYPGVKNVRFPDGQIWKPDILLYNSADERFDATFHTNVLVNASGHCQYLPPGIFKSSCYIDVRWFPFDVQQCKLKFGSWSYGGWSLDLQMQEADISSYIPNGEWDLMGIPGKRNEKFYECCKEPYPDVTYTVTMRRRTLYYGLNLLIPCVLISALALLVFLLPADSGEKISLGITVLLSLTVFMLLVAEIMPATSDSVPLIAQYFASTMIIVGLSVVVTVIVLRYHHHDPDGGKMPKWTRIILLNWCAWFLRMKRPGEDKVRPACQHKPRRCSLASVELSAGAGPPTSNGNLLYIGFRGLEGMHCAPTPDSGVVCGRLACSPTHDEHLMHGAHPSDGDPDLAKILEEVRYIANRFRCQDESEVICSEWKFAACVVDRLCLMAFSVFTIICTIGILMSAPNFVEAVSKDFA
# In short: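 Radioligand displacement binding on rat cortical membranes, 2.5 h incubation, filtration and scintillation counting. Loss of specific binding fitted relative to DMSO.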
# [2] = molecular target: bovine Gamma-Aminobutyric Acid Type A Receptor BDZ, alpha 5 site (GABARa5), GABRA5 (gene 523515) (UniProt Q08E50); assay: NVS_LGIC_bGABARa5: NovaScreen (NVS) Ligand-Gated Ion Channel Assay for bovine Gamma-Aminobutyric Acid Type A Receptor BDZ, alpha 5 site (GABARa5) (AID 2283323)
# Sequence of bovine Gamma-Aminobutyric Acid Type A Receptor BDZ, alpha 5 site (GABARa5), GABRA5 (gene 523515) (Q08E50 whole entry, looked up): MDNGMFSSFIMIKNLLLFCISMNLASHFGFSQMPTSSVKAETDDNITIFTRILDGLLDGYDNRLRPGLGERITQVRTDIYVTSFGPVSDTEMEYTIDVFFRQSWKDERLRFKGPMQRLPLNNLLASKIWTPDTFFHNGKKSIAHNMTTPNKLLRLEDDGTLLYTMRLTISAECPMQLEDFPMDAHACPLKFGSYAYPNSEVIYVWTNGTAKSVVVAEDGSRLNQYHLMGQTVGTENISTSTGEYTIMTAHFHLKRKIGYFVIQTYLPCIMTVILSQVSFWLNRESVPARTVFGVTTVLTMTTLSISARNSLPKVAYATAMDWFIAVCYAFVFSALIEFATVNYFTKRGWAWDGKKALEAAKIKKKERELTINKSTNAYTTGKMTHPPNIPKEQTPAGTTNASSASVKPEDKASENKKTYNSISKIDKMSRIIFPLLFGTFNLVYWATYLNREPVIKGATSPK
# In short: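 Radioligand competitive displacement binding on bovine hippocampal membranes, read 1 hr after dosing by filter-based scintillation counting. Primary screen at 25 uM in duplicate; actives (e.g. ≥30% inhibition) then run in concentration-response up to 50 uM.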
# [3] = molecular target: Sodium channel protein type 1 subunit alpha (Rattus norvegicus) (UniProt P04774); assay: NVS_IC_rNaCh_site2: NovaScreen (NVS) Ion Channel Assay for rat Sodium Channel, Site 2 (NaCh) (AID 2283322);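 also: hit means loss of radioligand binding signal relative to DMSO so AC50 marks displacement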
# In short: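 Membranes: rat forebrain. Format: competitive radioligand displacement, filter separation, scintillation readout, 1 h exposure. Primary screen in duplicate at 25 uM; actives retested in concentration series.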
# [4] = NVS_IC_rCaDHPRCh_L: NovaScreen (NVS) Ion Channel Assay for rat Calcium Channel, Type L, Dihydropyridine Site (CaDHPRCh_L) (AID 2283320)
# In short: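 Radioligand binding to dihydropyridine site on rat cortical membranes, filter-based scintillation counting, 1 h after dosing. Screened in duplicate at 25 uM; actives rerun in concentration-response up to 50 uM. Loss of signal versus DMSO baseline.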
# [5] = molecular target: rat Opioid Receptor, Non-selective Sodium (Na+) Binding, Oprm1 (gene 25601) (UniProt P33535); assay: NVS_GPCR_rOpiate_NonSelectiveNa: NovaScreen (NVS) G Protein-Coupled Receptor Assay for rat Opioid Receptor, Non-selective Sodium (Na+) Binding (AID 2283311)
# Sequence of rat Opioid Receptor, Non-selective Sodium (Na+) Binding, Oprm1 (gene 25601) (P33535 whole entry, looked up): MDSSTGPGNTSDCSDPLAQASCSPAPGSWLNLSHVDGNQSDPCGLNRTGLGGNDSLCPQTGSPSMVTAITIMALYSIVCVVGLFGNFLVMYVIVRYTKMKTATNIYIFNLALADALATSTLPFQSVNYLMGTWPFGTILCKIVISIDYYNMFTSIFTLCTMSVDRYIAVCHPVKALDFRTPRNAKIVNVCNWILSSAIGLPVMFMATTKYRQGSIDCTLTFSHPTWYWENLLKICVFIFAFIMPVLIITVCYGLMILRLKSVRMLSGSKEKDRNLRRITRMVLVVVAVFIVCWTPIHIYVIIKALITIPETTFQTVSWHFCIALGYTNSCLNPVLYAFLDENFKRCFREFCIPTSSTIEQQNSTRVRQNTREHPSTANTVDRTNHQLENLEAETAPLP
# In short: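 Rat forebrain membranes, radioligand displacement with filter scintillation counting, 1.5 h incubation. Screened in duplicate at 25 µM; hits then run in concentration-response up to 50 µM; loss of binding fitted versus DMSO.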
# [6] = molecular target: rat Somatostatin Receptor (SST), Sstr1 (gene 25033) (UniProt P28646); assay: NVS_GPCR_rSST: NovaScreen (NVS) G Protein-Coupled Receptor Assay for rat Somatostatin Receptor (SST) (AID 2283314)
# Sequence of rat Somatostatin Receptor (SST), Sstr1 (gene 25033) (P28646 whole entry, looked up): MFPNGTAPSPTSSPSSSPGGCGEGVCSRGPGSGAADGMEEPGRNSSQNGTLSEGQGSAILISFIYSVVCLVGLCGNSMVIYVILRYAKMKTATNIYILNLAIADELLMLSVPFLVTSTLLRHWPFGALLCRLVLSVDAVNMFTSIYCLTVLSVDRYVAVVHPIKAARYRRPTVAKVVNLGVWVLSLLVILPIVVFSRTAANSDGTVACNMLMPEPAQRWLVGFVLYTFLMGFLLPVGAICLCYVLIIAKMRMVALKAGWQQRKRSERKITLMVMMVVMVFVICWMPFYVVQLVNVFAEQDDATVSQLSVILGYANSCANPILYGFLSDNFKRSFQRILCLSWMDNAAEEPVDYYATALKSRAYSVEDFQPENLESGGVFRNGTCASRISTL
# In short: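 Rat forebrain membranes; radioligand displacement read by filter-based scintillation counting 1 h after dosing. Primary screen in duplicate at 25 uM. Actives (e.g., 30% inhibition) were rerun as concentration-response to 50 uM max and fitted against DMSO.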
# [7] = molecular target: rat Opioid Receptor, Non-selective Binding, Oprm1 (gene 25601) (UniProt P33535); assay: NVS_GPCR_rOpiate_NonSelective: NovaScreen (NVS) G Protein-Coupled Receptor Assay for rat Opioid Receptor, Non-selective Binding (AID 2283318)
# Sequence of rat Opioid Receptor, Non-selective Binding, Oprm1 (gene 25601) (P33535 whole entry, looked up): as the sequence (P33535 whole entry, looked up) above
# In short: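 Rat forebrain membranes, cell-free radioligand binding with filter-based scintillation counting, read 1.5 h after dosing. Primary screen in duplicate at 25 uM; actives retested in concentration series. Loss of signal versus DMSO baseline scored.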
# [8] = molecular target: rat Neurokinin-3 Receptor (NK3), Tacr3 (gene 24808) (UniProt P16177); assay: NVS_GPCR_rNK3: NovaScreen (NVS) G Protein-Coupled Receptor Assay for rat Neurokinin-3 Receptor (NK3) (AID 2283310)
# Sequence of rat Neurokinin-3 Receptor (NK3), Tacr3 (gene 24808) (P16177 whole entry, looked up): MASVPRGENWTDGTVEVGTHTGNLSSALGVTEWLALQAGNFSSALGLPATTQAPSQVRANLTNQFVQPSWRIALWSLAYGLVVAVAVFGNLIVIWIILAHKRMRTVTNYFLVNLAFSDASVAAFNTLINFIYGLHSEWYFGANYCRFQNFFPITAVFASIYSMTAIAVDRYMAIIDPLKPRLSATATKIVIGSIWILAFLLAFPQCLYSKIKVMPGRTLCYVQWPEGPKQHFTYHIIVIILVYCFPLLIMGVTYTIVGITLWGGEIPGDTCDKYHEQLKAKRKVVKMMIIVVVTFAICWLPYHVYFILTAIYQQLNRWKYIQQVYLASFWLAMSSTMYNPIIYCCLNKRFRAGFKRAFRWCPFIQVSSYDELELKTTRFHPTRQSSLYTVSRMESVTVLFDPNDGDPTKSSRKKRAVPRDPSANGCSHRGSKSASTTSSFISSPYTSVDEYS
# In short: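 Rat cortical membranes; radioligand binding with filtration and scintillation counting, 2 h after dosing. Primary screen in duplicate at 25 uM, then concentration-response up to 50 uM; loss of binding signal relative to DMSO.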
# [9] = molecular target: rat Vasopressin 1 Receptor (V1), Avpr1a (gene 25107) (UniProt P30560); assay: NVS_GPCR_rV1: NovaScreen (NVS) G Protein-Coupled Receptor Assay for rat Vasopressin 1 Receptor (V1) (AID 2283316)
# Sequence of rat Vasopressin 1 Receptor (V1), Avpr1a (gene 25107) (P30560 whole entry, looked up): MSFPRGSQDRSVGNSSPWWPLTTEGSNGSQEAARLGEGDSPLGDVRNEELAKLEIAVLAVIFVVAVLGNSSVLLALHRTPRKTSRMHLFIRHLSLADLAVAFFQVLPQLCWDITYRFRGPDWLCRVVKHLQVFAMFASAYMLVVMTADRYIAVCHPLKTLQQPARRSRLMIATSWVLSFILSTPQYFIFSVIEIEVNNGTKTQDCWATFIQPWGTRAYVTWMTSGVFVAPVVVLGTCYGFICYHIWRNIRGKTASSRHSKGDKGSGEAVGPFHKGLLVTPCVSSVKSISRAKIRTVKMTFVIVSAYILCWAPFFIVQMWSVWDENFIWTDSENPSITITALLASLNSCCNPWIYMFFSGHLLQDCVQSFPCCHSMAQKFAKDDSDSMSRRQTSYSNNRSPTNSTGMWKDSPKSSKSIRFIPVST
# In short: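 Radioligand binding on rat liver membranes, 1.5 h incubation, filter-based scintillation counting. Single 25 uM screen in duplicate; chemicals meeting threshold (e.g. 30% inhibition) run in concentration-response up to 50 uM.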
# [10] = system: NCBI gene 24521; assay: NVS_IC_rKATPCh: NovaScreen (NVS) Ion Channel Assay for rat Potassium Channel, ATP-Sensitive (KATPCh) (AID 2283319)
# In short: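 Rat cortical membranes; radioligand binding at ATP-sensitive K channel site, filter-based scintillation counting 2 h after dosing. Single-point duplicate screen at 25 uM, hits rerun in concentration-response up to 50 uM; loss of signal versus DMSO.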
smiles,measurement,setting,value
CC(C)CCO,outcome,[1],inactive
CNCc1ccc(NC(=O)c2c[nH]c3c2C(=O)CCC3)cc1,outcome,[2],inactive
O=c1[nH]c2ccc(S(=O)CCN3CCC(Cc4ccc(F)cc4)CC3)cc2o1 (configuration not stated),AC50,[3],6.76 µM (active)
O=P(OC(CCl)CCl)(OC(CCl)CCl)OC(CCl)CCl,AC50,[4],6.41 µM (active)
same,outcome,[3],inactive
CCOC(=O)c1ccc(C2CCC(NC[C@H](O)COc3ccc(O)c(NS(C)(=O)=O)c3)CC2)cc1 (some centres not stated),outcome,[5],inactive
same,AC50,[4],18.4 µM (active)
same,AC50,[3],3.33 µM (active)
O=C(O)CCN(C1(C(=O)NO)CCCC1)S(=O)(=O)c1ccc(Oc2ccc(F)cc2)cc1,outcome,[6],inactive
O=C(NS(=O)(=O)/C=C/c1ccccc1)c1ccc(F)cc1Cl,outcome,[1],inactive
Cc1[nH]cnc1C[C@H]1CCc2c(C)c3ccccc3n2C1=O,outcome,[1],inactive
same,AC50,[7],9.93 µM (active)
same,AC50,[4],1.5 µM (active)
same,AC50,[3],10.4 µM (active)
Nc1ccc(Nc2ccccc2)cc1,AC50,[3],5.39 µM (active)
CNS(=O)(=O)c1cc(C(=O)N2CCC(CCN3C4CCC3CC(n3c(C)nc5ccccc53)C4)(c3cccc(F)c3)CC2)c(Cl)cc1F (configuration not stated),AC50,[8],5.41 µM (active)
same,AC50,[5],16.1 µM (active)
same,outcome,[6],inactive
same,AC50,[1],26.3 µM (active)
same,AC50,[7],10.1 µM (active)
same,AC50,[4],6.97 µM (active)
same,AC50,[3],13.1 µM (active)
Cc1ccc(N)cc1O,outcome,[9],inactive
COc1ccc(/C=C/S(=O)(=O)NC(=O)c2ccc(C)cc2Cl)cc1,outcome,[5],inactive
O=C(CCCCCCCCc1cccnc1)N1CCC(C=C(c2ccccc2)c2ccccc2)CC1,outcome,[9],inactive
COCCOc1cc2cc(C(=O)NC3CCN(C(C)C)CC3)n(CC(=O)Nc3ccc(Cl)cn3)c2cn1,AC50,[3],25.8 µM (active)
CC(C)CC(C)(O)C#CC(C)(O)CC(C)C (configuration not stated),outcome,[3],inactive
O=C(O)CC(O)C(=O)O (configuration not stated),outcome,[7],inactive
same,outcome,[3],inactive
CCOC(=O)CC(CC(=O)OCC)(OC(C)=O)C(=O)OCC,outcome,[8],inactive
same,outcome,[1],inactive
CCOc1cccc(-n2cc(C(=O)N3CCN(c4cc(C(=O)O)c5ccccc5c4)CC3)nc2-c2ccc(C)cc2)c1,AC50,[8],8.81 µM (active)
same,AC50,[10],21.2 µM (active)
same,AC50,[3],7.07 µM (active)
CN(C)c1ccc(N=NS(=O)(=O)O)cc1,outcome,[8],inactive
same,AC50,[7],31.6 µM (active)
same,outcome,[10],inactive
CCN(C(=O)c1cc(C)cc(OC[C@H](C)Nc2ccncc2)c1)C(C)C,outcome,[7],inactive
same,AC50,[3],10.1 µM (active)
CCCCCCCCCCCCCCCO,outcome,[5],inactive
CCc1cc(SCc2sc(-c3ccc(C(F)(F)F)cc3)nc2CN2CCN(c3ccc(OC)cc3)CC2)ccc1OCC(=O)O,outcome,[6],inactive
same,outcome,[7],inactive
same,AC50,[10],35.9 µM (active)
same,AC50,[4],15.9 µM (active)
same,AC50,[3],25 µM (active)
CCCCCCCCO,outcome,[10],inactive
COc1ccc(-n2nc(C(F)F)cc2-c2ccc(S(C)=O)cc2)cc1 (configuration not stated),outcome,[8],inactive
same,outcome,[5],inactive
same,outcome,[1],inactive
same,outcome,[3],inactive
CCOC(=O)COc1ccc2c(c1)CC(NCC(O)c1cccc(Cl)c1)CC2 (configuration not stated),outcome,[4],inactive
same,AC50,[3],6.7 µM (active)
CCCCCCc1ccc(O)cc1O,outcome,[3],inactive
CCn1nc(Cc2ccccc2)cc1C1CCN(C[C@H]2C[C@H](N(C)[C@@H](C(=O)O)C(C)C)C[C@@H]2c2cccc(F)c2)CC1,AC50,[5],7.28 µM (active)
same,AC50,[1],15.5 µM (active)
same,AC50,[7],4.11 µM (active)
same,AC50,[4],4.21 µM (active)
same,AC50,[3],17.4 µM (active)
CCCCC(CC)COC(=O)CCCCCCCCC(=O)OCC(CC)CCCC (configuration not stated),outcome,[3],inactive
CC[C@H]1CC[C@H](NCc2cc3c(cc2OC)[C@H]2C[C@H]2C(=O)N3C)[C@H](c2ccccc2)N1,AC50,[5],2.83 µM (active)
same,outcome,[1],inactive
same,AC50,[7],2.58 µM (active)
same,AC50,[3],0.163 µM (active)
COc1cccc(-c2ccc(/C=C\CN3CCCCCC3)cc2Cl)c1,AC50,[5],15.2 µM (active)
same,outcome,[6],inactive
same,outcome,[1],inactive
same,AC50,[7],11.2 µM (active)
same,AC50,[4],0.555 µM (active)
same,AC50,[3],1.33 µM (active)
CCCN(C1CCN(C(=O)C2CCNCC2)CC1)[C@@H]1CCc2ccc(OC)cc2C1,outcome,[9],inactive
same,outcome,[4],inactive
same,AC50,[3],7.66 µM (active)
